Pf growth 96h: P. falciparum growth inhibition at 96 hour, primary screen for plastid delayed-death inhibitors; actives 6.9% (n = 320,000); P. falciparum luciferase reporter growth, 96 h; Potency, µM (series often up to 28.7 µM), inactives show at the highest dose activity change, negative = inhibition, actives largely listed as inhibitors; also: potency is read from the fitted curve at half-maximal effect; % is scaled to controls: 0 for no effect and ±100 for the full control effect
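Erythrocytes infected with luciferase-expressing P. falciparum were dispensed at 2% hematocrit and 0.05% parasitemia (final), then incubated with compounds 96 hours at 37 C in 5% CO2. Luminescence after detection reagent addition reported growth.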
NS1 function inh: influenza NS1 inhibition. AID 2326. actives 0.4% (n = 270,000). Potency, µM (top dose mostly 46.1 µM), inactives show top-dose activity, positive = more growth; calls by dose curve; also: potency is read from the fitted curve at half-maximal effect; actives are rising curves; nearly all actives have a fitted effect of over 50% in size
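OD600 was taken as the measure of yeast growth restored by compound in an NS1-expressing S. cerevisiae strain. Cells had been washed out of glucose medium and diluted 1:100 into galactose -URA medium, pH 6.0.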
CHX counter: counter-screen hit for Shiga toxin inhibitors, cycloheximide. AID 2314. cell reporter, cycloheximide protein synthesis inhibition counterscreen. actives 12% (n = 300,000). max response, %; in the data active = max response mostly above about 13%, no sharp cut-off; inactive = mostly below about 14%; also: read at 38.3 µM for the half of the compounds with a filed dose; 0% is about no effect
Pf growth 48h: P. falciparum growth inhibition at 48 hours (one generation). P. falciparum luciferase growth in erythrocytes, 48 h. actives 5.9% (n = 310,000). Potency, µM (highest dose often 28.7 µM), for the others: at the top dose activity change, negative = inhibition, hits mostly inhibitors; also: potency is read from the fitted curve at half-maximal effect; % is scaled to controls: 0 for no effect and ±100 for the full control effect
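Read-out is firefly luciferase luminescence from an integrated reporter in P. falciparum, so falling signal marks reduced parasite growth. Infected erythrocytes were at 2% hematocrit and 0.1% parasitemia (final) in Albumax-supplemented RPMI 1640.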
Shiga toxin inh: blocks Shiga toxin action in Vero cells; Vero cells, Shiga toxin protein synthesis inhibition reporter; inhibition, % at 38.7 µM; actives 9.2% (n = 290,000); in the data active = inhibition mostly above about 28%, no sharp cut-off; inactive = mostly below about 43%; also: 0% is about no effect
SARS PLpro yeast: blocks SARS-CoV papain-like protease in a yeast assay. S. cerevisiae expressing SARS-CoV PLpro, growth rescue. Potency, µM (highest dose often 32.9 µM), inactives show top-dose activity, positive = growth rescue, usual class: activators. actives 0.19% (n = 330,000); calls by dose curve; also: potency is read from the fitted curve at half-maximal effect; 0% is about no effect; nearly all actives have a fitted effect of over 55% in size
Active calls of the source: *; [ ] = remark or other dose. Compounds with a hit are over-represented: about 21% of the library has one in this group of screens. Unless noted, calls follow the shape of the dose curve; as a rule, active = well fitted inhibition curve with a large enough effect; inconclusive = small, poorly fitted or top-dose-only effect, or another doubt; inactive = no such curve, though single readings can be large or run the other way.

Screening Cc1nn(-c2ccccc2)c(C)c1/C=N/NC(=O)c1cc(-c2cccc3ccccc23)n[nH]1 returned Pf growth 96h inconclusive, NS1 function inh inconclusive, CHX counter -1, Pf growth 48h inconclusive, Shiga toxin inh -8 and SARS PLpro yeast 23%.
`COc1ccc(-c2cc3c(nn2)-c2ccccc2C3=O)cc1` gave Pf growth 96h 1.9µM*, CHX counter -4, Pf growth 48h 19%, Shiga toxin inh -25 and SARS PLpro yeast -2%.
Screening COc1ccc(C(=O)/C=C/C(=O)N(CC(=O)NC2CCCCC2)Cc2ccccc2)c(O)c1 returned Pf growth 96h 2.6µM*, NS1 function inh 3%, CHX counter 2, Pf growth 48h inconclusive, Shiga toxin inh -4 and SARS PLpro yeast -2%.
For COc1ccc(OCCNC(=O)c2ccccc2OCC(=O)Nc2ccc(NC(C)=O)cc2)cc1 the results were Pf growth 96h -20%, NS1 function inh inconclusive, CHX counter 24*, Pf growth 48h -2%, Shiga toxin inh 18 and SARS PLpro yeast -12%.
`CCC(=O)Nc1nnc(SCC(=O)Nc2ccc3c(c2)OCCO3)s1` gave Pf growth 96h 3%, NS1 function inh 27%, CHX counter 8, Pf growth 48h 3%, Shiga toxin inh 16 and SARS PLpro yeast 1%.
For NC(N)=N/N=C/c1ccc(OCc2ccccc2)c(OCc2ccccc2)c1 the results were Pf growth 96h inconclusive, NS1 function inh 14%, CHX counter -6, Pf growth 48h 0.52µM*, Shiga toxin inh 7 and SARS PLpro yeast -1%.
`COc1ccc(N2CCC(CNC(=O)Nc3ccc(Cl)cc3)C2)cc1` (centres undefined) gave Pf growth 96h -23%, CHX counter 14*, Pf growth 48h -19%, Shiga toxin inh 23 and SARS PLpro yeast -5%.
Screening CC(=O)Nc1ccc(NC(=S)Nc2ccc(F)cc2)cc1 returned Pf growth 96h inconclusive, CHX counter -1, Pf growth 48h 4%, Shiga toxin inh 20 and SARS PLpro yeast -2%.
COc1ccc(NC(=O)C(=O)NCCN2CCN(C(=O)c3ccco3)CC2)cc1 was read as Pf growth 96h 0.93µM*, CHX counter -2, Pf growth 48h 10%, Shiga toxin inh -4 and SARS PLpro yeast -2%.
For Cc1ccc(CN2CC(=O)N3[C@H]4c5cc(C)ccc5OC[C@@H]4[C@H](c4ccccc4)[C@]3(C)C2=O)cc1 the results were Pf growth 96h 96%, Pf growth 48h 5.9µM* and SARS PLpro yeast -15%.
For Nc1[nH]nc2c1NN(c1ccc(Cl)cc1Cl)N2 the results were Pf growth 96h 163%, NS1 function inh 17%, CHX counter 48*, Pf growth 48h 150%, Shiga toxin inh 83* and SARS PLpro yeast -14%.
Screening O=C(CSc1ccccn1)N/N=C/C=C/c1ccccc1 returned Pf growth 96h 173%, NS1 function inh 2%, CHX counter 32*, Pf growth 48h inconclusive, Shiga toxin inh 90* and SARS PLpro yeast -25%.
`CC(C)(CN1CCN(Cc2ccccc2)CC1)NS(=O)(=O)c1ccccc1` gave Pf growth 96h 15%, NS1 function inh -3%, CHX counter 0, Pf growth 48h 11%, Shiga toxin inh -12 and SARS PLpro yeast 0%.
`Cc1ccc(C(=O)NC(=S)N2CCN(C(=O)OC(C)(C)C)CC2)cc1Br` gave Pf growth 96h -14%, NS1 function inh 1%, CHX counter -2, Pf growth 48h 9%, Shiga toxin inh -7 and SARS PLpro yeast -1%.
C#CCNC(=O)/C=C/c1ccc(C)cc1 was read as Pf growth 96h 124%, NS1 function inh 7%, CHX counter 36*, Pf growth 48h 159%, Shiga toxin inh 46 and SARS PLpro yeast 9%.
O=C(Nc1nnc(-c2cccs2)o1)c1cc(-c2ccccc2)nc2ccccc12 was read as Pf growth 96h -26%, NS1 function inh 13%, CHX counter -2, Pf growth 48h -11%, Shiga toxin inh 2 and SARS PLpro yeast 28%.
For COc1ccc(S(=O)(=O)Nc2ccc(N3CCOCC3)cc2)cc1[N+](=O)[O-] the results were Pf growth 96h -17%[5.75 µM], NS1 function inh 7%, CHX counter 5, Pf growth 48h -12%, Shiga toxin inh -10 and SARS PLpro yeast 0%.

Compound activity from PubChem BioAssay.
